The panel holds about 83,000 compounds, 20% with a hit somewhere; the sample as a whole holds those more often.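 For each line, cells grew in 96-well plates with the test compound present at a single concentration for 48 hours.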 Calls of active or inactive are those of the source. How the source made its calls: active means growth percent below 10; inactive means the rest.
test system: NCI-H522 lung; test: NCI-60 one-dose screen, 48 h (100 = growth as untreated, 0 = no growth, -100 = all killed); conditions: 10 µM

Structure (SMILES) | growth
Clc1ccc(Nc2ccnc(NCCCNc3ccnc4cc(Cl)ccc34)n2)cc1 | -76% (active)
Oc1[nH]c2cc(Cl)ccc2c1/C=c1/ccc2c(c1)N=C(c1cc(F)cc(F)c1)N=2 | -3.39% (active)
CSc1nn(-c2ccccc2)c2ncnc(Oc3ccccc3)c12 | 72.6% (inactive)
Cc1cc2c(C)c3cc(C)c(N)cc3nc2cc1N | -49.4% (active)
CCOC(=O)C1(CC(C)C)CCOC1=O (stereo not drawn) | 100% (inactive)
COc1ccc(Nc2cc(C)nc(NCCCNc3ccnc4cc(Cl)ccc34)n2)cc1 | -74% (active)
CCCCCCCCCCCCCCCC(=O)OC1[C@@H](OC(=O)CCCCCCCCCCCCCCC)[C@@H](C(=O)N[C@@H](CCCCN)C(=O)OC)O[C@H]1n1cnc2c(=O)[nH]c(NC(=O)C(C)C)nc21 (stereo partly drawn) | 84.4% (inactive)
COc1cc(Nc2ccnc(NCCNc3ccnc4cc(Cl)ccc34)n2)cc(OC)c1 | 17.7% (inactive)
Cc1cc(Nc2ccc(Cl)cc2)nc(NCCCNc2ccnc3cc(Cl)ccc23)n1 | -78.8% (active)
COc1cc2cc3c(nc2cc1OC)CCN3Cc1ccc(NC(=O)Nc2cc(C(F)(F)F)cc(C(F)(F)F)c2)cc1 | 51.8% (inactive)
CC(C)=CCc1cc(O)cc2c1OC(C=C(C)C)C1=C2C(=O)C2=C(NCCS2(=O)=O)C1=O (stereo not drawn) | -20.6% (active)
CC(C)=CCc1cc(O)cc2c1OC(C=C(C)C)C1=C2C(=O)C2=C(C1=O)S(=O)(=O)CCN2 (stereo not drawn) | 7.19% (active)
COc1ccc(Nc2ccnc(NCCNc3ccnc4cc(Cl)ccc34)n2)cc1 | 43.9% (inactive)
Cc1cc(Cl)nc(N(CCCNc2ccnc3cc(Cl)ccc23)Cc2cccs2)n1 | -0.273% (active)
COc1cc(Cl)cc(-c2nn(-c3cccc(NC(=O)Nc4cc(C(F)(F)F)cc(C(F)(F)F)c4)c3)cc2-c2ccncc2)c1 | -15.6% (active)
CN(C)CCNC(=O)c1cccn2c(=O)c3cc4ccccc4cc3nc12 | -88.5% (active)
CC12O[C@H](C[C@@H](O)[C@H]1O)n1c3ccccc3c3c4c(c5c6ccccc6n2c5c31)C(=O)N(CCCN)C4=O | -2.33% (active)
CCCCCCCC(C)NCCO (stereo not drawn) | 84.9% (inactive)
Cc1cc(N(CCCNc2ccnc3cc(Cl)ccc23)Cc2ccc3c(c2)OCO3)nc(N2CCOCC2)n1 | 8.51% (active)
COc1cc(-c2nnc(-c3c(-c4ccc(F)cc4)nc4ccccn34)o2)cc(OC)c1OC | 4.71% (active)

Structure (SMILES) | growth
COc1ccc2c(c1)/C(=C\c1c[nH]c3ccc(OC)cc13)C(=O)N2 | 50.3% (inactive)
NC(=O)CC1(c2ccccc2)CCCCC1 | 96% (inactive)
COc1ccc(-c2nc3sccn3c2-c2nc3c([nH]2)C(=O)c2ccccc2C3=O)cc1 | 96.8% (inactive)
Fc1ccc(-c2nnc(-c3c(-c4ccc(F)cc4)nc4ccccn34)o2)cc1 | 25.9% (inactive)
CCN1CCCC1CNC(=O)c1ncc(-c2ccc(C(F)(F)F)cc2)c(NC2CCCCCC2)n1 (stereo not drawn) | 69.1% (inactive)
Cc1ccc(Nc2cc(C)nc(NCCCNc3ccnc4cc(Cl)ccc34)n2)cc1 | -83.5% (active)
Cn1c([N+](=O)[O-])cnc1/C=C1\Oc2ccccc2C1=O | -48.5% (active)
CC12O[C@H](C[C@@H](OC(=O)c3ccccc3)[C@H]1O)n1c3ccccc3c3c4c(c5c6ccccc6n2c5c31)C(=O)NC4=O | 66.7% (inactive)
COc1ccc(-c2nc3ncccn3c2-c2nnc(-c3ccc(F)cc3)o2)cc1 | 106% (inactive)
Nc1ccc2c(c1)C1(CCC2)NC(=O)NC1=O (stereo not drawn) | 98.6% (inactive)
COc1cc(OC)cc(-c2cncn2-c2ccc(-c3nc4cc(OC)cc(OC)c4s3)cc2)c1 | 61.3% (inactive)
Clc1ccc2c(NCCCNc3nccc(Nc4ccc(Br)cc4)n3)ccnc2c1 | -83.2% (active)
O=C(Nc1cccc(Br)c1)c1cc(=O)[nH]c2ccccc12 | 86.7% (inactive)
COc1cc(Nc2ccnc(NCCCNc3ccnc4cc(Cl)ccc34)n2)cc(OC)c1 | -44.8% (active)
CN1CCC(CNc2cc(C3(C(=O)Nc4cc(C(=O)Nc5ccc(Cl)c(C(F)(F)F)c5)ccc4F)CC3)ncn2)CC1 | 46.6% (inactive)
N#Cc1c(C#N)c(SSc2c(C#N)c(C#N)c(N)n2-c2ccccc2)n(-c2ccccc2)c1N | 67.3% (inactive)
Clc1ccc(Nc2ccnc(NCCNc3ccnc4cc(Cl)ccc34)n2)cc1 | -34.5% (active)
Cc1cc(N(CCCNc2ccnc3cc(Cl)ccc23)Cc2ccc3c(c2)OCO3)nc(N2CCCCC2)n1 | -43.9% (active)
CCCCN(CCCC)c1cc(C(=O)CCCCCN)c2ccccc2n1 | 76.9% (inactive)

test system: A549/ATCC NSCLC; test: as above; conditions: 10 µM

Structure (SMILES) | growth
Clc1ccc(Nc2ccnc(NCCCNc3ccnc4cc(Cl)ccc34)n2)cc1 | -65.1% (active)
Oc1[nH]c2cc(Cl)ccc2c1/C=c1/ccc2c(c1)N=C(c1cc(F)cc(F)c1)N=2 | 37.9% (inactive)
CSc1nn(-c2ccccc2)c2ncnc(Oc3ccccc3)c12 | 87.3% (inactive)
Cc1cc2c(C)c3cc(C)c(N)cc3nc2cc1N | 4.93% (active)
CCOC(=O)C1(CC(C)C)CCOC1=O (stereo not drawn) | 94.8% (inactive)
COc1ccc(Nc2cc(C)nc(NCCCNc3ccnc4cc(Cl)ccc34)n2)cc1 | -44.7% (active)
CCCCCCCCCCCCCCCC(=O)OC1[C@@H](OC(=O)CCCCCCCCCCCCCCC)[C@@H](C(=O)N[C@@H](CCCCN)C(=O)OC)O[C@H]1n1cnc2c(=O)[nH]c(NC(=O)C(C)C)nc21 (stereo partly drawn) | 99.8% (inactive)
COc1cc(Nc2ccnc(NCCNc3ccnc4cc(Cl)ccc34)n2)cc(OC)c1 | 42.9% (inactive)
Cc1cc(Nc2ccc(Cl)cc2)nc(NCCCNc2ccnc3cc(Cl)ccc23)n1 | -55.2% (active)
COc1cc2cc3c(nc2cc1OC)CCN3Cc1ccc(NC(=O)Nc2cc(C(F)(F)F)cc(C(F)(F)F)c2)cc1 | 52.1% (inactive)
CC(C)=CCc1cc(O)cc2c1OC(C=C(C)C)C1=C2C(=O)C2=C(NCCS2(=O)=O)C1=O (stereo not drawn) | 2.33% (active)
CC(C)=CCc1cc(O)cc2c1OC(C=C(C)C)C1=C2C(=O)C2=C(C1=O)S(=O)(=O)CCN2 (stereo not drawn) | 70.1% (inactive)
COc1ccc(Nc2ccnc(NCCNc3ccnc4cc(Cl)ccc34)n2)cc1 | 47% (inactive)
Cc1cc(Cl)nc(N(CCCNc2ccnc3cc(Cl)ccc23)Cc2cccs2)n1 | 18.1% (inactive)
COc1cc(Cl)cc(-c2nn(-c3cccc(NC(=O)Nc4cc(C(F)(F)F)cc(C(F)(F)F)c4)c3)cc2-c2ccncc2)c1 | 5.14% (active)
CN(C)CCNC(=O)c1cccn2c(=O)c3cc4ccccc4cc3nc12 | -27.1% (active)
CC12O[C@H](C[C@@H](O)[C@H]1O)n1c3ccccc3c3c4c(c5c6ccccc6n2c5c31)C(=O)N(CCCN)C4=O | 31.5% (inactive)
CCCCCCCC(C)NCCO (stereo not drawn) | 93.5% (inactive)
Cc1cc(N(CCCNc2ccnc3cc(Cl)ccc23)Cc2ccc3c(c2)OCO3)nc(N2CCOCC2)n1 | 28.7% (inactive)
COc1cc(-c2nnc(-c3c(-c4ccc(F)cc4)nc4ccccn34)o2)cc(OC)c1OC | 70.7% (inactive)

Structure (SMILES) | growth
COc1ccc2c(c1)/C(=C\c1c[nH]c3ccc(OC)cc13)C(=O)N2 | 30.8% (inactive)
NC(=O)CC1(c2ccccc2)CCCCC1 | 116% (inactive)
COc1ccc(-c2nc3sccn3c2-c2nc3c([nH]2)C(=O)c2ccccc2C3=O)cc1 | 67.5% (inactive)
Fc1ccc(-c2nnc(-c3c(-c4ccc(F)cc4)nc4ccccn34)o2)cc1 | 72.4% (inactive)
CCN1CCCC1CNC(=O)c1ncc(-c2ccc(C(F)(F)F)cc2)c(NC2CCCCCC2)n1 (stereo not drawn) | 77.2% (inactive)
Cc1ccc(Nc2cc(C)nc(NCCCNc3ccnc4cc(Cl)ccc34)n2)cc1 | -69.3% (active)
Cn1c([N+](=O)[O-])cnc1/C=C1\Oc2ccccc2C1=O | -31.4% (active)
CC12O[C@H](C[C@@H](OC(=O)c3ccccc3)[C@H]1O)n1c3ccccc3c3c4c(c5c6ccccc6n2c5c31)C(=O)NC4=O | 50.9% (inactive)
COc1ccc(-c2nc3ncccn3c2-c2nnc(-c3ccc(F)cc3)o2)cc1 | 104% (inactive)
Nc1ccc2c(c1)C1(CCC2)NC(=O)NC1=O (stereo not drawn) | 99.5% (inactive)
COc1cc(OC)cc(-c2cncn2-c2ccc(-c3nc4cc(OC)cc(OC)c4s3)cc2)c1 | 45.4% (inactive)
Clc1ccc2c(NCCCNc3nccc(Nc4ccc(Br)cc4)n3)ccnc2c1 | -71.7% (active)
O=C(Nc1cccc(Br)c1)c1cc(=O)[nH]c2ccccc12 | 94.1% (inactive)
COc1cc(Nc2ccnc(NCCCNc3ccnc4cc(Cl)ccc34)n2)cc(OC)c1 | 11.9% (inactive)
CN1CCC(CNc2cc(C3(C(=O)Nc4cc(C(=O)Nc5ccc(Cl)c(C(F)(F)F)c5)ccc4F)CC3)ncn2)CC1 | 13.4% (inactive)
N#Cc1c(C#N)c(SSc2c(C#N)c(C#N)c(N)n2-c2ccccc2)n(-c2ccccc2)c1N | 112% (inactive)
Clc1ccc(Nc2ccnc(NCCNc3ccnc4cc(Cl)ccc34)n2)cc1 | 10.8% (inactive)
Cc1cc(N(CCCNc2ccnc3cc(Cl)ccc23)Cc2ccc3c(c2)OCO3)nc(N2CCCCC2)n1 | -32.8% (active)
CCCCN(CCCC)c1cc(C(=O)CCCCCN)c2ccccc2n1 | -31.8% (active)
